SARS PLpro yeast: inhibitors of SARS-CoV papain-like protease in yeast | AID 485353 | 330,000 compounds, 0.19% hits | S. cerevisiae expressing SARS-CoV PLpro, growth rescue | Potency, µM (series often up to 32.9 µM), without a hit: at the top dose activity, positive = growth rescue, hits mostly activators; note: potency is the fitted concentration of half-maximal effect; 0% is about no effect; nearly all actives have a fitted effect of over 55% in size
Pf growth 96h: P. falciparum growth inhibition at 96 hours; 320,000 compounds, 6.9% hits; Potency, µM (doses to about 28.7 µM), inactives show at the top dose activity change, negative = inhibition, actives largely listed as inhibitors; P. falciparum luciferase reporter growth, 96 h; active = well fitted inhibition curve with a large enough effect; inconclusive = small, poorly fitted or top-dose-only effect, or another doubt; inactive = no such curve, though single readings can be large or run the other way; note: potency is the fitted concentration of half-maximal effect; % is set by controls: 0 for no effect and ±100 for the full control effect
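Two parasite generations (96 h, 37 C, 5% CO2) of compound exposure in infected erythrocytes (0.05% parasitemia, 2% hematocrit). Luciferase-reporter P. falciparum; decreased luminescence indicates inhibited growth, aimed at apicoplast-acting delayed death.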
Cycloheximide cs: counter-screen hit for Shiga toxin inhibitors, cycloheximide. cell reporter, cycloheximide protein synthesis inhibition counterscreen. max response, %. 300,000 compounds, 12% hits. AID 2314; in the data active = max response mostly above about 13%, no sharp cut-off; inactive = mostly below about 14%; note: read at 38.3 µM for the half of the compounds with a filed dose; 0% is about no effect
Shiga toxin inh: Shiga toxin inhibition. Vero cells, Shiga toxin protein synthesis inhibition reporter. inhibition, % at 38.7 µM. 290,000 compounds, 9.2% hits. AID 2315; in the data active = inhibition mostly above about 28%, no sharp cut-off; inactive = mostly below about 43%; note: 0% is about no effect
NS1 inh: inhibitors of influenza NS1 protein function. Potency, µM (top dose mostly 46.1 µM), without a hit: top-dose activity, positive = more growth. 270,000 compounds, 0.4% hits; note: potency is the fitted concentration of half-maximal effect; actives are rising curves; nearly all actives have a fitted effect of over 50% in size
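Growth recovery, yeast-based: influenza A NS1 expressed in S. cerevisiae causes slow growth, and suppressors are detected by OD600. The parent strain without NS1 is used as positive control.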
Pf growth 48h: inhibits P. falciparum growth in the first generation, 48 h; P. falciparum luciferase growth in erythrocytes, 48 h; Potency, µM (doses to about 28.7 µM), for inactives: at the top dose activity change, negative = inhibition, usual class: inhibitors; 310,000 compounds, 5.9% hits; active = well fitted inhibition curve with a large enough effect; inconclusive = small, poorly fitted or top-dose-only effect, or another doubt; inactive = no such curve, though single readings can be large or run the other way; note: potency is the fitted concentration of half-maximal effect; % is set by controls: 0 for no effect and ±100 for the full control effect
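A one-generation exposure of luciferase-tagged malaria parasites in RPMI 1640/Albumax erythrocyte culture, 37 C and 5% CO2. Inhibition is inferred from decreased luminescence after adding detection reagent.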
Flu NS1 inh: validation of influenza NS1 protein function inhibitors; influenza NS1 function cell assay, 15-point titration; 1,400 tested, under 10 active; shares compounds with NS1 inh; activity change, negative = inhibition, % at 32.9 µM; note: 0% is about no effect
PR8 titer: influenza NS1 inhibitors: inhibition of influenza A/PR/8/34 replication; virus titer (log TCID50), log10 TCID50 at 5 µM; MDCK infected influenza A/PR/8/34, virus titer TCID50; active compounds read low; 95 compounds, 30% hits; shares compounds with NS1 inh; call rule not given here
The depositor's hits bear a star; ? = inconclusive; . = no result given. In the library only some 21% were active in any assay of this set; here they are far more common. Unless noted, calls come from the whole dose curve.

SMILES	SARS PLpro yeast	Pf growth 96h	Cycloheximide cs	Shiga toxin inh	NS1 inh	Pf growth 48h	Flu NS1 inh	others
CCOc1ccc(NC(=O)C2CCCN2C(=O)NC2CCCCC2)cc1 (stereo not drawn)	1.4%	12.9%	-2.5	3.8	4.0%	10.7%	.
Cc1ccc(-c2nn(-c3cc(N4CCNCC4)ccc3[N+](=O)[O-])c(=O)c3ccccc23)cc1	0.2%	0.0%	-6.2	-15.1	?	?	.
CCOc1ccc(NC(=S)N2CCc3cc(OC)c(OC)cc3C2COc2ccc3c(C)cc(=O)oc3c2)cc1 (stereo not drawn)	?	?	2.5	-12.2	11.2µM*	?	11.3
CC1CN(C(=O)COC(=O)c2cccc(S(=O)(=O)N3CCc4ccccc43)c2)CC(C)O1 (stereo not drawn)	0.5%	.	.	.	.	.	.
Cc1nn(-c2ccccc2)c2[nH]c(=O)c(CNCc3ccc4c(c3)OCO4)cc12	-1.2%	8.6%	9.9	15.5	7.94µM*	4.65µM*	6.8
CC(C)(C)OC(=O)CNC(=O)c1[nH]cnc1C(=O)NC(c1ccccc1)c1ccccc1	1.9%	?	-1.3	13.2	14.1µM*	?	-24.8
O=C(NCc1cccs1)C1CCCN1C(=O)Nc1ccccc1Cl (stereo not drawn)	0.1%	-16.0%	-5.2	-8.0	?	31.8%	3.6	PR8 titer=8.5
CCOC(=O)C1(Cc2cccc(OC)c2)CCCN(C(=O)CCN2CCCO2)C1 (stereo not drawn)	6.2%	59.1%	56.7*	147.5*	?	-8.6%	-14.7
COc1ccccc1NC(=S)N1CCCc2ccccc21	4.5%	84.3%	5.3	6.2	.	79.7%	.
CCOC(=O)c1c(NCCN(C)C)c2ccccc2[nH]c1=O	1.2%	97.9%	-0.6	-9.1	3.6%	57.0%	.
CC(=O)c1ccc(N2CCN(S(=O)(=O)c3ccc(-c4cnc(C5CC5)o4)cc3)CC2)cc1	-1.1%	?	-2.3	-11.2	6.1%	?	.
CNC(=S)N1N=C(c2ccc(Br)cc2)CC1c1ccc(OC)cc1 (stereo not drawn)	-0.5%	10.4µM*	7.6	19.3	22.4µM*	-26.9%	-32.4
C[C@H](CO)N1C[C@H](C)[C@@H](CN(C)S(=O)(=O)c2ccccc2)Oc2ccc(NC(=O)CCC(F)(F)F)cc2C1=O	9.2%	.	.	.	.	.	.
O=C(COC(=O)c1ccc[nH]c1=O)Nc1ccc(S(=O)(=O)N2CCCC2)cc1	-1.5%	0.0%	-1.3	-14.3	11.2µM*	-1.4%	3.0	PR8 titer=7.66
Cc1ccc(S(=O)(=O)CCC(=O)OCC(=O)N2CC(=O)Nc3ccccc32)cc1	14.0%	-9.0%	0.9	36.8	?	-19.4%	-4.7
c1ccc(C2CCC(N3CCN(c4ccccc4)CC3)CC2)cc1 (stereo not drawn)	5.1%	83.4%	3.8	14.6	13.7%	0.0%	.
COc1cc(/C=C2\SC(=S)N(Nc3ncc(C(F)(F)F)cc3Cl)C2=O)ccc1O	-33.2%	?	13.8*	29.0	3.98µM*	.	16.7
CC(=O)Nc1cc2nc(C)n(Cc3ccc([N+](=O)[O-])cc3)c2nc1C	2.1%	?	1.4	-8.1	?	22.6%	.
CC1=NN(c2ccc(C(=O)OC(C)C)cc2)C(=O)/C1=C\C=C\c1ccco1	?	?	2.7	12.4	11.2µM*	2.94µM*	3.1
COCCN1CCn2c(nc3cc(NC(=O)Cn4nc(C)c5ccccc5c4=O)ccc32)C1	-5.2%	-4.1%	-1.3	-12.0	?	-10.3%	6.9
COc1cccc(C2CC(c3ccc(Cl)cc3)Nc3nc(N)nn32)c1 (stereo not drawn)	22.5%	63.1%	4.1	2.5	7.08µM*	38.9%	-11.2
Cc1sc(NC(=O)c2sc3nc4c(C)cccc4cc3c2N)c(C#N)c1C	3.7%	?	18.9*	37.5*	?	?	4.8
CCN(CC)CCCN=Cc1c(O)n(CCc2ccc(F)cc2)c(=O)[nH]c1=O	5.5%	-15.8%	-1.4	-9.4	?	-9.6%	-10.2
O=C(c1ccc(CNc2c(N3CCCC3)c(=O)c2=O)cc1)N1CC=C(c2ccccc2)CC1	1.0%	?	14.1	11.5	6.1%	?	.
CCCCn1c(CN2CCN(c3ccccc3)CC2)nc2c1c(=O)n(C)c(=O)n2C	-0.9%	?	3.7	10.1	-28.2%	?	.
SMILES	SARS PLpro yeast	Pf growth 96h	Cycloheximide cs	Shiga toxin inh	NS1 inh	Pf growth 48h	Flu NS1 inh	others
CCCS(=O)(=O)N1CCCC(C(=O)NCCCN(C)c2ccccc2)C1 (stereo not drawn)	2.1%	?	-2.2	1.3	-1.0%	?	.
CN(C)C(=O)c1ccc(NC(=O)CSc2nnc(-c3cccs3)n2N)cc1	9.1%	4.2%	.	.	.	1.3%	.
COc1ccc(NC(=O)CSc2nnc(-c3cccs3)n2-c2ccccc2)cc1	0.4%	-2.6%	-2.9	15.2	2.82µM*	?	11.5
O=C1CN(C(=O)COC(=O)c2ccc(N3CCCCCC3)c([N+](=O)[O-])c2)c2ccccc2N1	-4.5%	6.57µM*	-2.9	-7.5	10µM*	?	20.7
CC(=O)Nc1ccc(/C=C(\C#N)C(=O)NC2CCCCC2C)cc1 (stereo not drawn)	1.8%	-11.4%	6.0	-10.4	.	?	.
NC(=O)NC(CC(=O)NCCCc1ccccc1)c1ccccc1Cl (stereo not drawn)	2.5%	57.9%	1.8	-6.3	.	-3.2%	.
COCCN1CCn2c(nc3cc(NC(=O)c4ccc(OC)cc4)ccc32)C1	?	.	7.0	13.7	12.6µM*	?	12.8	PR8 titer=8.33
O=C(CC1NCCNC1=O)Nc1ccc2c(c1)OCO2 (stereo not drawn)	6.5%	4.8%	-1.8	-5.4	1.12µM*	.	5.5
Cc1ccccc1-n1c(=O)cc(N2CCN(Cc3ccccc3)CC2)[nH]c1=O	2.0%	4.4%	3.9	-0.4	4.7%	-3.1%	.
O=S(=O)(Cc1ccc(Cl)cc1)c1ccccc1-c1nnc(-c2ccccc2)o1	6.4%	-1.0%	7.2	4.8	7.0%	-17.2%	.
Cc1ccc(Cn2nc3c4cc(F)ccc4n(Cc4ccc(F)cc4)cc-3c2=O)cc1	0.0%	0.7%	-4.9	-1.4	6.5%	32.6%	.
O=[N+]([O-])c1ccc(N(c2ccccc2)c2ccccc2)cc1	-27.5%	?	-2.3	4.0	?	?	?
Cc1ccc(-n2c(Cc3cccn3C)nnc2SCC(=O)N2CCc3ccccc32)cc1	-3.6%	.	-2.8	-6.7	7.94µM*	?	-19.0
Fc1ccc(-c2csc(N3CCC(c4ccccc4)C3)n2)cc1 (stereo not drawn)	0.8%	191.9%	76.4*	93.7*	?	99.4%	-25.4
CC1CC2c3cccc(C(=O)O)c3C(=O)N2c2ccc(Cl)cc21 (stereo not drawn)	-3.7%	13.9%	14.5	-4.1	.	3.7%	.
Cc1occc1-c1nnc(SCC(=O)Nc2nccs2)n1Cc1ccco1	-3.9%	.	1.0	-5.8	-0.8%	12.0%	.
Cc1ccc(NC(=O)CSCC(=O)Nc2cc(C(F)(F)F)ccc2N2CCOCC2)cc1	-3.4%	?	.	.	.	?	.
O=C(c1ccc(Cl)cc1Cl)N1CCN(c2ccc(N3CCOCC3)nn2)CC1	7.6%	-45.0%	.	.	.	?	.

Screens from PubChem BioAssay.
